Compound activity from PubChem.
LRH-1 inv ag: suppresses constitutive activity of human LRH-1. O00482. HEK293T StAR-luciferase reporter, LRH-1 transfected, 24 h. inhibition, % at 3.6 µM. 360,000 tested, 0.13% active;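 active = inhibition above the mean inhibition of all tested compounds plus 3 SD, cut at about 73% in these data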
COUP-TFII inh: NR2F2 (human) inhibition, primary screen; 370,000 tested, 0.7% active; inhibition, % at 8.6 µM; HEK293T NGFI-A luciferase reporter, luminescence; AID 686940;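 active = inhibition above a per-plate cutoff, mean inhibition of test wells between control levels plus 3 SD, cut at about 38% in these data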;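 also: cells cotransfected with COUP-TFII expression vector driving the NGFI-A reporter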
NCOA2 inhibitor: inhibits human steroid receptor coactivator 2 | Q15596 | HEK293 GAL4-SRC2 luciferase reporter, luminescence | inhibition, % at 9 µM | 370,000 tested, 0.17% active | AID 651957;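 active = inhibition above the mean inhibition of all tested compounds plus 3 SD, set per campaign, cut at about 52% in these data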
NCOA3 inh: inhibitors of human steroid receptor coactivator 3 (SRC3); 360,000 tested, 0.17% active; Q9Y6Q9; inhibition, % at 3.6 µM; HEK293 GAL4-SRC3 luciferase reporter, luminescence;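 active = inhibition above a per-campaign cutoff, the mean of all compounds plus 3 SD, cut at about 60% in these data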;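 also: higher means less SRC3-driven luciferase light from the GAL4 reporter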
NCOA1 inh: inhibits human SRC1 coactivator; Q15788; HEK293 GAL4-SRC1 luciferase reporter, luminescence; inhibition, % at 3.6 µM; 360,000 tested, 0.12% active; AID 588354;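 active = inhibition above the campaign mean plus 3 SD, with each screening campaign given its own cutoff, cut at about 60% in these data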
VP16 Luc counter: inhibits VP16 reporter, flagging COUP-TFII antagonist hits; shares compounds with COUP-TFII inh; HEK293 Gal4-VP16 luciferase reporter, luminescence; inhibition, % at 8.5 µM; 2,500 tested, 25% active; AID 687007; in the data active = inhibition above about 13%
COUP-TFII conf: COUP-TFII (NR2F2) inhibition, confirmation assay | inhibition, % at 8.5 µM | shares compounds with COUP-TFII inh | 2,500 tested, 45% active | HEK293 NGFI-A luciferase reporter, luminescence;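 active = mean inhibition over three repeats above a set limit taken from the earlier primary screen, cut at about 38% in these data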
A number is an active result; 0 = inactive; - = no result shown. Most compounds without a hit are left out; they make up all but 0.84% or so of the library.

SMILES | LRH-1 inv ag | COUP-TFII inh | NCOA2 inhibitor | NCOA3 inh | NCOA1 inh | VP16 Luc counter | COUP-TFII conf
COCCN1C(=O)C2=C(C1=O)C1N(C)c3ccccc3[C@@]13C[C@@H](CO)N(S(=O)(=O)c1ccc(OC)cc1)C3=N2 (some centres undefined) | - | 0 | 0 | - | - | - | -
O=c1cccc2n1Cc1cc3ccccc3nc1-2 | 0 | 0 | 0 | 0 | 0 | - | -
C/C(=N/NC(=O)CN(c1ccccc1)S(=O)(=O)c1ccccc1)c1ccccc1O | 0 | 41 | 0 | 0 | 0 | 0 | 0
CCCCCc1ccc(OCCCC[n+]2ccccc2)c(CCCCC)c1 | 0 | - | - | 0 | 0 | - | -
CCc1nc2ccccc2c(C(=O)OCC(=O)Nc2cccc(S(=O)(=O)NC3=NCCCCC3)c2)c1C | 0 | 64.3 | 0 | 0 | 0 | 0 | 0
Cn1c(=O)oc2cc(S(=O)(=O)N3CCN(C(=O)C4CCCO4)CC3)ccc21 (centres undefined) | - | 0 | 0 | - | - | - | -
CCN(CC)c1ccc2nc3ccc(N)cc3[n+](-c3ccccc3)c2c1 | 86.6 | 77.0 | 0 | 66.7 | 0 | 21.0 | 73.0
CC(=O)NC(C)CCc1ccccc1 (centres undefined) | 0 | 0 | 0 | 0 | 0 | - | -
Cc1ccc2oc(/N=C(\N)NC(=O)C(C)(C)C)nc2c1 | 83 | 93 | 81 | 86 | 83 | 88 | 105
CCN(CC)S(=O)(=O)c1cccc(NC(=O)COC(=O)c2[nH]c(C)c(C(C)=O)c2C)c1 | 0 | 62.5 | 0 | 0 | 0 | 0 | 60.3
Cc1ccc(NC(=O)c2cc(-c3cc(Cl)ccc3C)n[nH]2)cc1NS(C)(=O)=O | 0 | 50.3 | 0 | 0 | 0 | 0 | 40.8
CCN(CC)S(=O)(=O)c1ccc(Cl)c(NC(=O)COC(=O)c2cccn2C)c1 | 0 | 38.5 | 0 | 0 | 0 | 0 | 0
NCCN1C(=O)S/C(=C\c2ccc3c(c2)OCO3)C1=O | 0 | 76 | 69 | 0 | 0 | 27 | 0
CC[C@H]1CN2CCc3cc(OC)c(OC)cc3C2C[C@@H]1C[C@H]1NCCc2cc(OC)c(OC)cc21 (some centres undefined) | 103.9 | 91.9 | 70.3 | 95.4 | 95.9 | 0 | 84.2
Cc1nccn1CCOc1ccccc1Cl | 0 | 68 | 0 | 0 | 0 | 0 | 0
Cc1ccc2oc(/N=C(\N)NC(=O)C3CC3)nc2c1 | 0 | 0 | 0 | 0 | 0 | - | -
COCCCNC(=O)CSc1nnc(-c2ccncc2)n1-c1ccc(OC)cc1 | - | 0 | 0 | - | - | - | -
O=C(Nc1nc2cc3c(cc2s1)OCCO3)c1ccco1 | 0 | 68.7 | 58.8 | 0 | 0 | 0 | 0
CN(C)C(=O)c1cccc(-c2cnc3c(NC=O)cc(-c4cccc(C(F)(F)F)c4)cn23)c1 | 0 | 46 | 0 | 0 | 0 | 0 | 0
Cc1cc(C(=O)NC2CCCc3c2cnn3-c2ccc(C)c(C)c2)n(C)n1 (centres undefined) | 0 | 65.6 | 0 | 0 | 0 | 0 | 69.3
CCOC(=O)c1csc(-n2nc(C)cc2C(F)(F)F)n1 | 0 | 0 | 0 | 0 | 0 | - | -
CCc1ccc(S(=O)(=O)/N=C2\C=C(Nc3cccc(C(=O)O)c3)C(=O)c3ccccc32)cc1 | 0 | 0 | 0 | 0 | 0 | - | -
CC1=Nn2c(nnc2-c2ccccc2Cl)SC1 | 0 | 0 | 0 | 0 | 0 | - | -
COc1ccc2cc3c(N)nn(C(=O)c4ccccc4Cl)c3nc2c1 | 0 | 45.2 | 0 | 0 | 74.1 | 23.0 | 0
COc1ccccc1CC(=O)Nc1nc(-c2ccc(F)c(F)c2)cs1 | 0 | 0 | 0 | 0 | 0 | - | -
SMILES | LRH-1 inv ag | COUP-TFII inh | NCOA2 inhibitor | NCOA3 inh | NCOA1 inh | VP16 Luc counter | COUP-TFII conf
COc1cccc2c(=O)cc(C)n(CC(=O)Nc3cccc(C)c3)c12 | 0 | 47 | 0 | 0 | 0 | 0 | 0
NC(=O)c1cccc(-c2noc(-c3ccccc3F)n2)c1 | 0 | 57.5 | 0 | 0 | 0 | 21.9 | 0
CCCCCCC(=O)N(O)C1CC(=O)N(c2ccc(Cl)cc2)C1=O (centres undefined) | 0 | 52.4 | 0 | 0 | 0 | 0 | 38.8
CC1(C(=O)Nc2ccc3c(c2)OCO3)CCN1C(=O)Cc1ccc(-c2ccccc2)cc1 (centres undefined) | 0 | 43 | 0 | 0 | 0 | 0 | 0
C=CCn1c(SCC(=O)Nc2sccc2C(N)=O)nc2sc(CC)cc2c1=O | 0 | 41.6 | 0 | 0 | 0 | 0 | 0
CCc1nc2ccc(C(=O)Nc3cc(-c4ccccc4)ccc3OC)cn2c1N(C)Cc1ccc(OC)cc1 | 0 | 0 | 0 | 0 | 0 | - | -
COc1ccc(C2CCc3cc4c(cc3C2=NOC(C)=O)OCO4)cc1OC (centres undefined) | 0 | 44.3 | 0 | 0 | 0 | 0 | 0
Cc1cc(C)n(Cc2ccc(NC(=O)c3ccc(COc4ccccc4Br)cc3)cc2)n1 | 0 | 63.4 | 0 | 0 | 0 | 0 | 0
